Measured values reported in PubChem BioAssay (Tox21).
Active and inactive are the calls of the source. A call without a number means that no potency is given here. Calls come from the whole dose curve; as a rule, active = well fitted curve in the direction sought with a large enough effect in the repeat runs; inconclusive = weak or mixed curves; inactive = flat fitted curve, though single readings scatter.

Assay: qHTS assay to test for compound auto fluorescence at 535 nm (green) in HEK293 cell free culture (AID 720682)
Conditions: cell-free medium, green autofluorescence 485/535 nm; series mostly up to 91.3 µM
Text: U.S. Tox21 Program National Center for Advancing Translational Sciences [NCATS] NIH Chemical Genomics Center [NCGC] U.S. Environmental Protection Agency [EPA] National Institutes of Environmental Health Sciences [NIEHS] National Toxicology Program [NTP] U.S. Food and Drug Administration [FDA] Tox21 Assay Overview: Compound auto fluorescence often interferes with screening of the compound library against various biological targets and signaling pathways. Some of these compounds may have fluorophoric properties. Such properties may interfere with the assay outputs resulting in false positives and/or negatives. To decrease such complications and ensure the compound activities are relevant in terms of biological response, the Tox21 10K compound library was screened for auto fluorescence. From the fluorophores used as reporter signals in our screening assays, the auto fluorescence equivalencies of compounds against three fluorophores have been evaluated: Triamterene, Fluorescein and Rose Bengal sodium for blue, green and red fluorescence, respectively. The fluorescence intensities were measured using Excitation/Emission wavelengths at 405/460nm, 485/535nm and 540/590nm for blue, green and red labels, respectively. This assay includes the green fluorescence data.
Tox21 Assay Protocol Summary: 5 uL of culture medium (DMEM containing 10% FBS) per well was dispensed into black wall/clear bottom 1536-well plates using a Multidrop Combi Dispenser (ThermoFisher Scientific, Waltham, MA). After 23 nL compound or DMSO vehicle was transferred into assay plate by a pintool work station (Kalypsys, San Diego, CA), fluorescence intensities in the assay plates were measured by an Envision (PerkinElmer, Shelton, CT) plate reader using three labels for measuring blue, green and red fluorescence at […] 460, 535 and 590nm respectively.

Structure (SMILES) | Potency
CCc1nc(N)nc(N)c1-c1ccc(Cl)cc1 | inactive
CN(C)CCOC(c1ccccc1)c1ccccc1 | inactive
Nc1c2c(nc3ccccc13)CCCC2 | inactive
NC(CO)(CO)CO | inactive
Cc1cn([C@H]2C=C[C@@H](CO)O2)c(=O)[nH]c1=O | inactive
CC(O)(P(=O)(O)O)P(=O)(O)O | inactive
Oc1ccccc1 | inactive
C/C=C/C=C/C(=O)O | inactive
CCCCC(CC)C(=O)O (stereo not given) | inactive
NC(=O)c1cccnc1 | inactive
Cc1ncc([N+](=O)[O-])n1CCO | inactive
O=C1NC(=O)C(c2ccccc2)(c2ccccc2)N1 | inactive
CCOc1ccc(NC(C)=O)cc1 | inactive
COc1ccc2c(c1)c(CC(=O)O)c(C)n2C(=O)c1ccc(Cl)cc1 | inactive
CN1[C@@H]2CC(OC(=O)[C@H](CO)c3ccccc3)C[C@H]1[C@@H]1O[C@@H]12 (stereo not given in full) | inactive
CC(=O)CCC(=O)O | inactive
CC(C)c1c(C(=O)Nc2ccccc2)c(-c2ccccc2)c(-c2ccc(F)cc2)n1CC[C@@H](O)C[C@@H](O)CC(=O)O | inactive
C1=CC2C3C=CC(C3)C2C1 (stereo not given) | inactive
F[B-](F)(F)F | inactive
O=C1O[C@H]([C@@H](O)CO)C(O)=C1O | inactive

Structure (SMILES) | Potency
CN(C)CCOC(C)(c1ccccc1)c1ccccn1 (stereo not given) | inactive
CC(=O)CC(c1ccccc1)c1c(O)c2ccccc2oc1=O (stereo not given) | inactive
C=C(C)C(=O)OCC(C)O (stereo not given) | inactive
O=C(O)c1ccccc1 | inactive
CC1(C)S[C@@H]2[C@H](NC(=O)[C@H](N)c3ccccc3)C(=O)N2[C@H]1C(=O)O | inactive
O=c1[nH]cnc2c1ncn2[C@H]1CC[C@@H](CO)O1 | inactive
Cc1cccc(C)c1 | inactive
CC(C)C(=O)Nc1ccc([N+](=O)[O-])c(C(F)(F)F)c1 | inactive
CC(=O)C(=O)O | inactive
O=C(O)CC(O)C(=O)O (stereo not given) | inactive
Cc1cc(C)nc(NS(=O)(=O)c2ccc(N)cc2)n1 | inactive
O=CC(=O)c1ccccc1 | inactive
CCCc1cc(=O)[nH]c(=S)[nH]1 | inactive
COc1ccc(OC(F)(F)F)cc1CN[C@H]1CCCN[C@H]1c1ccccc1 | inactive
O=C(Nc1ncc([N+](=O)[O-])s1)c1cccs1 | inactive
NS(=O)(=O)c1cc2c(cc1Cl)NCNS2(=O)=O | inactive
CN1CCC[C@H]1c1cccnc1 | inactive
O=C1NS(=O)(=O)c2ccccc21 | inactive
CN(C)C(=O)Nc1ccc(Cl)c(Cl)c1 | inactive
CC1(C)O[C@@H]2C[C@H]3[C@@H]4CCC5=CC(=O)C=C[C@]5(C)[C@@]4(F)[C@@H](O)C[C@]3(C)[C@]2(C(=O)CO)O1 | inactive
